An excerpt weighted towards active compounds, which were near 1.3% of everything screened.
Gli-Sufu block = Gli-Sufu pathway antagonists, primary screen, luciferase luminescence, Sufu-KO-LIGHT cells, uHTS; 0.74% of 340,000 active; Sufu-KO-LIGHT fibroblasts, Gli luciferase reporter luminescence; inhibition, % at 5 µM;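 active = inhibition above about 55%, limit read from the data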;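 also: 0% = DMSO-treated cells and 100% = wells with medium but no cells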
COUP-TFII inh = NR2F2 transcriptional activity inhibitors, primary screen, cell-based, luciferase reporter, HEK293T, luminescence. 0.7% of 370,000 active. COUP transcription factor 2 (Homo sapiens), P24468. HEK293T NGFI-A luciferase reporter. inhibition, % at 8.6 µM;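 active = inhibition above a per-plate cutoff, mean inhibition of test wells between control levels plus 3 SD, cut at about 38% in these data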;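 also: cells cotransfected with COUP-TFII expression vector driving the NGFI-A reporter; 0% = median of COUP-TF2 test wells and 100% = reporter-only cells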
Target sequence (P24468 whole entry, looked up): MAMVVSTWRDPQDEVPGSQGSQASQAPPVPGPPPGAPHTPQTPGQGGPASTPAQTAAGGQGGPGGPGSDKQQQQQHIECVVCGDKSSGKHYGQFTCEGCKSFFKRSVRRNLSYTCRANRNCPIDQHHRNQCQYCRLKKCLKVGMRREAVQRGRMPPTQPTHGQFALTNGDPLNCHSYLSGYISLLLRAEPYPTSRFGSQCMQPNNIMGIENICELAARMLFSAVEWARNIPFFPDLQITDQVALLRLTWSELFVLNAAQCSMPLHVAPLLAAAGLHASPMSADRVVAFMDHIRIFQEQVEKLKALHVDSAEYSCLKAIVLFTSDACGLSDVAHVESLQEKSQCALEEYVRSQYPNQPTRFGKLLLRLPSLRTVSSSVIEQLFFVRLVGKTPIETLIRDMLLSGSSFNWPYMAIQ
NCOA2 inhibitor = inhibition of GAL4-SRC2 driven luciferase reporter, primary screen, SRC2 inhibitor project, cell-based, luminescence. HEK293 GAL4-SRC2 luciferase reporter. inhibition, % at 9 µM. 0.17% of 370,000 active. AID 651957, 2012;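 active = inhibition above the mean inhibition of all tested compounds plus 3 SD, set per campaign, cut at about 52% in these data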;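 also: 0% = DMSO treated cells and 100% = cells given Gossypol at 36 µM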
NCOA1 inh = SRC1 coactivator transcriptional activity inhibitors, primary screen, cell-based, luminescence. Nuclear receptor coactivator 1 (Homo sapiens), Q15788. HEK293 GAL4-SRC1 luciferase reporter. inhibition, % at 3.6 µM. 0.12% of 360,000 active. AID 588354, 2011;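 active = inhibition above the campaign mean plus 3 SD, with each screening campaign given its own cutoff, cut at about 60% in these data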;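 also: 0% = DMSO treated cells and 100% = gossypol at 36 µM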
SRC3 inh = SRC3 coactivator transcriptional activity inhibitors, primary screen, cell-based, luminescence. inhibition, % at 3.6 µM. HEK293 GAL4-SRC3 luciferase reporter. 0.17% of 360,000 active;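 active = inhibition above a per-campaign cutoff, the mean of all compounds plus 3 SD, cut at about 60% in these data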;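 also: 0% = DMSO-treated cells and 100% = gossypol-treated cells at 36 µM; higher means less SRC3-driven luciferase light from the GAL4 reporter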
NR5A2 inv ag = LRH-1 (NR5A2) inverse agonists, primary screen, cell-based, luminescence, HEK293T, StAR-luciferase reporter. Nuclear receptor subfamily 5 group A member 2 (Homo sapiens), O00482. LRH-1 transfected, 24 h. inhibition, % at 3.6 µM. 0.13% of 360,000 active. AID 602396, 2012;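 active = inhibition above the mean inhibition of all tested compounds plus 3 SD, cut at about 73% in these data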;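 also: 0% = DMSO wells and 100% = reporter-only cells lacking LRH-1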
Numbers without * were called inactive; i = inactive; . = no result shown.

SMILES | Gli-Sufu block | COUP-TFII inh | NCOA2 inhibitor | NCOA1 inh | SRC3 inh | NR5A2 inv ag
Cc1cc(C(C)(C)CC(C)(C)C)ccc1OCCOCC[N+](C)(C)Cc1ccccc1 | 65* | 17 | -10 | 9 | -15 | -20
CC(=O)NC(c1ccc(Cl)cc1)c1ccc2cccnc2c1O (stereo not drawn) | 80* | 14 | 29 | 28 | 35 | 60
Clc1ccc(-c2csc(=Nc3cccnc3)n2CCCn2ccnc2)cc1Cl | 29 | 36 | 57* | 41 | 46 | -26
C=C1C(=O)[C@]23C[C@H]1CCC2[C@@]1(C)C(C[C@@H]3O)[C@](C)(C(=O)OC)CC[C@@H]1O (stereo partly drawn) | . | 27 | 64* | 43 | 40 | 48
COc1ccc(CNC(=O)COC(=O)c2cc(-c3ccc(Cl)s3)nc3ccccc23)cc1 | -13 | 8 | 4 | -23 | 83* | -19
COc1cc(CN2CC(=O)N(c3ccccc3Cl)C2=S)cc(OC)c1OC | 62* | 12 | 18 | 1 | 16 | -10
CCOC(=O)C1=CN(Cc2ccco2)S(=O)(=O)N(CC)C1c1ccc(F)c(Cl)c1 (stereo not drawn) | 10 | 16 | -11 | 3 | 3 | -15
CCc1ccc(S(=O)(=O)/N=C2\C=C(Nc3cccc(C(=O)O)c3)C(=O)c3ccccc32)cc1 | -18 | -11 | -32 | -21 | -30 | -20
COc1ccc(CNC(=O)c2cc3c(C)nc4ccccc4c3o2)c(OC)c1 | 57* | . | . | 36 | -10 | 43
COc1ccc(CCNc2ccncn2)cc1 | 36 | 20 | 23 | 0 | -4 | 10
CCCCc1c(-c2ccccc2OC)ncn1Cc1cccc(F)c1 | . | -2 | -3 | . | . | .
COC(=O)c1cc(S(=O)(=O)N2CCOCC2)c(Cl)cc1N1CCOCC1 | 1 | -7 | -17 | -16 | -22 | 8
CCCCCCCCCCCCCCCC[n+]1ccc(/C=N/O)cc1 | 73* | 38* | -17 | -8 | 17 | -2
CCN(CC)c1ccc(NC(=O)CCCCC(=O)Nc2ccc(N(CC)CC)cc2)cc1 | 1 | 31 | 57* | 6 | 32 | 3
CCCCOC(=O)CCN1C(=O)/C(=C/c2ccccc2)SC1=S | . | 1 | . | . | . | .
CCCCC(=O)NC(c1ccc(OC)cc1)c1ccc2cccnc2c1O (stereo not drawn) | . | 12 | 5 | 14 | 36 | 103*
COc1cccc(N=Nc2ccc(O)c3ncccc23)c1 | 68* | -9 | -36 | -28 | -15 | -35
C/C(Cl)=C\Cn1c(NCCc2ccccc2)nc2c1c(=O)n(C)c(=O)n2C | 82* | 11 | 1 | -6 | 20 | 18
Cc1cc(C)cc(Nc2nc(-c3ccc(S(=O)(=O)N4CCCC4)cc3)cs2)c1 | -2 | 13 | 10 | 19 | 30 | 20
OCCCNc1ncnc2[nH]ncc12 | 1 | 10 | -1 | 1 | -5 | 6
C(=C\c1ccccc1)/CSc1nnc(Cc2cccs2)n1-c1ccccc1 | . | 4 | 19 | . | . | .
CN(C)CCN1C(=O)c2cccc3cc([N+](=O)[O-])cc(c23)C1=O | 69* | -92 | i | 31 | -30 | 82*
CCCCCCCCCn1c2c(c(=N)c3c1CCC3)CCCC2 | 88* | . | . | 50 | 81* | 89*
COC(=O)[C@]12C[C@H](CC(=O)NCc3cccc4ccccc34)C(=O)N(CCC3=CCCCC3)C1=C[C@H](COCc1ccccc1)O[C@@H]2C | . | -9 | -19 | . | . | .
Cn1nccc1C(=O)N/N=C/c1c(O)ccc2ccccc12 | 85* | -46 | -3 | 68* | 73* | 90*
SMILES | Gli-Sufu block | COUP-TFII inh | NCOA2 inhibitor | NCOA1 inh | SRC3 inh | NR5A2 inv ag
CCCCCCCCCCCCCCCC[N+](C)(C)CCN(Cc1ccc(OC)cc1)c1ncccn1 | 64* | . | . | 8 | -15 | 21
C=CCn1cc(/C=C/c2cc[n+](C)cc2)c2ccccc21 | 66* | 49* | 13 | 14 | 18 | 38
CC(C)(C)NC(=O)COC(=O)c1snc(C(=O)NC2CCCCC2)c1N | -4 | 67* | 36 | 17 | 15 | 30
CCOc1ccccc1C1CC(=O)Nc2cc3c(cc21)OCO3 (stereo not drawn) | 21 | 24 | 31 | 7 | 29 | 15
O=C(Nc1nc(-c2ccccn2)cs1)c1cc(Cl)ccc1[N+](=O)[O-] | 65* | 21 | -28 | 27 | 16 | 37
Cc1oc(-c2ccc(Cl)cc2)nc1CN1CCC(C(=O)N2CCc3ccccc3C2)CC1 | 7 | . | . | -5 | 2 | -24
CN1CCN(c2ncnc3scc(-c4ccccc4Cl)c23)CC1 | -10 | 24 | 31 | 45 | 63* | 35
CCc1ccc(S(=O)(=O)/N=C2\C=C(Nc3ccc(O)cc3)C(=O)c3ccccc32)cc1 | 88* | . | . | 88* | 89* | 90*
CCN1CCN(Cc2ccc(NC(=O)c3ccc(C)c(NC(=O)c4cncc(-c5cccs5)c4)c3)cc2C(F)(F)F)CC1 | 72* | . | . | 24 | 31 | 48
Cc1ccccc1NC(=O)CN1CCN(c2nc(-c3ccccc3)cs2)CC1 | . | -4 | -8 | . | . | .
COC(=O)C12C=C3CC(c4ccc(C)s4)=C3C(=O)N1Cc1[nH]c3ccccc3c1C2 (stereo not drawn) | . | -22 | 1 | . | . | .
O=C1C(Nc2ccc(O)cc2)=C/C(=N/S(=O)(=O)c2cccs2)c2ccccc21 | 94* | 78* | 71* | 88* | 90* | 86*
O=c1c(Br)ccc(Br)cc1Br | 4 | 53* | 58* | -131 | -35 | 8
O=C(Nc1ccc(S(=O)(=O)N2CCCC2)cc1)c1ccc2c(=O)n3c(nc2c1)CCCCC3 | 23 | -13 | -7 | -22 | 27 | 8
O=c1c2ccccc2oc2ccc(C#CC3(O)CCCCC3)cc12 | 28 | 37 | -16 | 34 | 26 | 18
CC(=O)C1=C(C)NC(SCC(=O)c2cc(Cl)ccc2Cl)=C(C#N)C1c1ccco1 (stereo not drawn) | 69* | 3 | -7 | 9 | 4 | 12
C[C@H]1[C@@H](NC(=O)/C=C/c2ccccc2)CC[C@@]23CCCN2C(=O)CCC[C@@H]13 | . | -7 | . | . | . | .
COc1cccc2[nH]c(=O)c(-c3ccccc3)cc12 | -65 | -31 | -44 | -61 | 83* | -98
CC1=[N+](C)c2ccc3ccccc3c2C1(C)C | 70* | 6 | 9 | 4 | -8 | -11
COC(=O)N[C@H]1CC=C[C@@H]1Cc1cccc(Oc2ccccc2)c1 | . | -5 | -14 | . | . | .
O=C(CCc1ccccc1)NNC(=O)Cc1ccc(Cl)cc1 | -7 | 8 | 20 | -8 | 14 | 2
CC(C)(C(=O)N1CCC1(C)C(=O)Nc1ccccc1Br)c1ccccc1 (stereo not drawn) | . | 0 | 13 | -4 | 5 | -1
